# DT40 TDP1 CPT – growth inhibition of DT40 Tdp1-/-;hTDP1 cells with camptothecin (screen for TDP1 inhibitors) | chicken DT40 Tdp1-/-;hTDP1 cells + 20 nM CPT, ATP luminescence, 48 h | Potency, µM (top dose mostly 46.2 µM), for the others: at the top dose activity change, negative = growth inhibition, actives largely listed as inhibitors | 420,000 tested, 12% active | AID 686979; further: nearly all actives have a fitted effect of over 55% in size
#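 Chicken DT40 Tdp1-/- cells stably complemented with human TDP1 were seeded at 400 cells/well in medium containing 20 nM camptothecin, exposed to pin-transferred compounds, and grown at 37 °C for at least 48 hr. Viability was read as ATP luminescence.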
# HT1080 IDH1KD tx – kills HT-1080 cells with IDH1 knockdown; HT-1080 IDH1 knockdown viability, ATP luminescence, 48 h; Potency, µM (highest dose often 46.1 µM), inactives show at the highest dose activity, negative = toxicity, most hits filed as cytotoxic; 360,000 tested, 2% active; AID 686971;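 further: 0% = DMSO wells and -100% = cell-free medium wells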
#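 HT-1080-IDH1KD cells (IDH1 knocked down), 750/well in RPMI with 5% FBS, treated with compound 48 h at 37 degrees C. Viability by CellTiter-Glo luminescence, normalised to DMSO and no-cell wells; concentration-response curves classed.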
# HT1080-NT tox – kills 2HG-producing HT-1080-NT fibrosarcoma cells | HT-1080-NT fibrosarcoma viability, CellTiter-Glo ATP luminescence, 48 h | Potency, µM (doses to about 46.1 µM), inactives show at the highest dose activity, negative = less viability, most hits filed as cytotoxic | 360,000 tested, 1.6% active | AID 686970;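 further: NT is the 2HG producing partner of a matched IDH1 knockdown line; 0% = DMSO-treated cells and -100% = media-only wells without cells; nearly all actives have a fitted effect of over 55% in size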
#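 750 cells/well, RPMI + 5% FBS; 2 h settle, compound pin-transfer, 48 h at 37 degrees C. CellTiter-Glo 10 min RT, luminescence. Normalized to DMSO and media-only wells.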
# KB-3-1 cytotox – kills parental KB-3-1 adenocarcinoma cells; KB-3-1 viability, CellTiter-Glo ATP luminescence, 72 h; Potency, µM (series often up to 46.1 µM), usual class: cytotoxic; 400,000 tested, 1.4% active; AID 1347075; further: nearly all actives have a fitted effect of over 60% in size
#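 Cells are dispensed, compounds pinned in, plates held at 37 °C for 72 h, then CellTiter-Glo is added and luminescence read after 10 minutes. Cell line: parental KB-3-1 in phenol-red-free DMEM, 10% FBS.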
# KB-V1 cytotox – kills drug-selected multidrug resistant KB-V1 cells; Potency, µM (highest dose often 46.1 µM), actives largely listed as cytotoxic; KB-V1 MDR cells viability, CellTiter-Glo, 72 h; 400,000 tested, 3.4% active; AID 1347076; further: nearly all actives have a fitted effect of over 60% in size
#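 Readout: CellTiter-Glo luminescence, 10 min after addition. Cells: KB-V1 MDR subline, 72 h at 37 degrees C with compound. Analysis: corrected, normalized data fitted to concentration-effect curves.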
# TDP1 cell noCPT – qHTS for Inhibitors of human tyrosyl-DNA phosphodiesterase 1 (TDP1): qHTS in cells in absence of CPT | DT40 Tdp1-/- hTDP1 cells, no CPT, ATP luminescence, 48 h | Potency, µM (top dose mostly 46.2 µM), inactives show top-dose activity change, negative = growth inhibition, hits mostly inhibitors | 420,000 tested, 15% active; further: nearly all actives have a fitted effect of over 55% in size
#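 Seeded 400 DT40-hTDP1 cells/well (vehicle DMSO, no 20 nM CPT); pinned compounds; ≥48 hr at 37 °C; CellTiter-Glo luminescence as viability measure.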
# Numbers without * were called inactive; i = inactive; ? = inconclusive; · = not tested or not shown; ! = not active in a repeat; [ ] = remark or other dose. This is a sample that favours compounds with a hit; in the whole collection about 19% have one here. The call rests on the fitted dose curve; in most records, active means well fitted curve in the direction sought with a large enough effect; inconclusive means small, poorly fitted or top-dose-only effect, or another doubt; inactive means no such curve, though single readings can be large; an effect the other way counts as inactive or inconclusive. Unless noted, on the % scale 0 is the no-effect control and ±100 the full control effect; potency means the concentration at half of the fitted maximal effect.
SMILES,DT40 TDP1 CPT,HT1080 IDH1KD tx,HT1080-NT tox,KB-3-1 cytotox,KB-V1 cytotox,TDP1 cell noCPT
O=C(OCCN1C(=O)c2cccc3c(N4CCOCC4)ccc(c23)C1=O)c1ccc(Cl)cc1,2.06µM*,2.31µM*,?,i,i,1.64µM*
COc1ccc(NC(=O)C(CC(=O)O)C(C)c2ccccc2)cc1 (stereo unspecified),16.4µM*,12.0%,9.5%,i,i,?
COc1cccc(CNC(=O)c2cnc(N3CCCCC3)c3ccccc23)c1,14.6µM*,·,·,i,i,?
Cc1ccccc1Nc1cccc2nonc12,1.8%,-14.3%,-1.7%,i,i,-24.7%
CC(NC(=O)c1cnn2c1NC(=C1CC1)C=C2C(F)F)c1ccncc1 (stereo unspecified),-21.4%,·,·,?,i,-8.1%
COc1ccc(C)cc1S(=O)(=O)N1CCN(c2cccc(Cl)c2)CC1,20.6µM*,·,·,i,i,?
COC(=O)C[C@H]1CC[C@@H](NC(=O)Nc2cccc(OC)c2)[C@@H](CO)O1,-1.0%,6.6%,21.0%,i,i,1.4%
O=C(/C=C/c1ccc([N+](=O)[O-])cc1)Nc1ncc([N+](=O)[O-])s1,5.8µM*,?,?,?,8.2µM*,8.2µM*
O=S1(=O)CCOC[C@H](CC2CCCCC2)N1Cc1cccc(C(F)(F)F)c1,?,-0.4%,-16.1%,?,13µM*!,18.4µM*
COC(=O)/C=c1/sc2nc3ccccc3n2c1=O,?,11.4%,3.2%,i,i,?
Fc1ccc(CN2CCN(c3ncnc4scc(-c5ccccc5)c34)CC2)cc1,?,-2.3%,-15.8%,?,i,?
O=C(c1ccc2c(c1)N(Cc1cccc(Cl)c1)C(=O)c1ccccc1S2(=O)=O)N1CCN(Cc2ccccc2)CC1,14.6µM*,·,·,·,·,9.2µM*
Cc1ccc(S(=O)(=O)Nc2cccnc2)cc1,?,-0.6%,0.0%,i,i,29.1µM*
S=C(Nc1ccccc1Cl)N1CCCC(c2ccccc2)=N1,?,-19.9%,-17.0%,i,?,29.1µM*
Cc1cccn2c(=O)c(C(=O)NCc3ccc(F)cc3)c(O)nc12,?,·,·,i,i,?
COc1cc(C)nc(NC(=O)NC(=O)c2ccc(C(F)(F)F)cc2)n1,?,11.5%,7.2%,i,i,-1.6%
COC(=O)C(C)NC(=O)N1CCN(c2nnc(C)c3c(C)n(-c4ccc(Cl)cc4)nc23)CC1 (stereo unspecified),?,·,·,i,i,23.1µM*
CCOC(=O)[C@]12CCCC=C1N(Cc1ccccc1)C(=O)[C@H](CC(=O)N1CCC(c3ccccc3)CC1)C2,16.4µM*,-23.0%,?,i,?,?
CCOC(=O)c1c(CN2CCN(c3ccccc3)CC2)oc2ccc(O)cc12,?,-17.5%,-15.6%,i,i,?
CC(C)Nc1ccc(C(CC(N)=O)NC(=O)Cc2ccc(Br)cc2)cc1[N+](=O)[O-] (stereo unspecified),13µM*,-20.3%,-7.6%,i,i,20.6µM*
COc1ccc(Nc2ncc(C(=O)Nc3cc(Cl)c(OC)cc3OC)c3ccccc23)cc1,?,·,·,i,i,?
Cc1nc(C)c(C(=O)NCCC(c2ccccc2)c2ccccc2)o1,?,-29.5%,-16.5%,?,8.2µM*,11.6µM*
Cc1ccccc1N1CCN(Cc2nc(Cc3ccccc3)no2)CC1,?,9.4%,16.4%,i,?,?
OC[C@@H]1CN(Cc2ccc(-c3ccccc3)cc2)C[C@H](n2cnc3c(N4CCCC4)ncnc32)O1,18.4µM*,?,?,i,i,20.6µM*
CCc1ccc(-c2cc(C(F)(F)F)n3nc(C(=O)Nc4c(C)nn(Cc5ccccc5C)c4C)cc3n2)s1,18.4µM*,-0.6%,1.3%,i,i,16.4µM*
SMILES,DT40 TDP1 CPT,HT1080 IDH1KD tx,HT1080-NT tox,KB-3-1 cytotox,KB-V1 cytotox,TDP1 cell noCPT
O=C(Cn1ncc2c([nH]c3ccccc32)c1=O)Nc1cc(F)ccc1F,4.2%,·,·,i,i,-17.2%
O=C(NCCN1CCOCC1)c1ccc(Cl)c(Cl)c1,23.6%,28.0%,16.6%,i,i,4.4%
COc1ccc(C(=O)N/N=C/c2ccc(SC)cc2)cc1,-13.9%,14.7%,12.6%,i,i,-17.6%
O=C(NCc1ccc(Cl)cc1)C1CCN(S(=O)(=O)c2ccccc2)CC1,?,-10.7%,-13.2%,i,i,?
COc1cccc(C(=O)NNS(=O)(=O)c2ccccc2)c1,0.2%,4.5%,6.1%,i,i,-18.4%
Cc1c(C(=O)N(Cc2ccc(Cl)cc2)CC2CCCO2)oc2ccc(F)cc12 (stereo unspecified),?,·,·,·,·,14.6µM*
CC1CCN(C(=O)CNC(=O)CNS(=O)(=O)c2ccccc2)CC1,-14.4%,-1.0%,-1.1%,i,i,-14.3%
O=C(NNC1=Nc2ccccc2SC1)c1cccc([N+](=O)[O-])c1,16.4µM*,?,-16.3%,?,?,23.1µM*
CCc1nc(N2CCC(C)CC2)c2oc3ccccc3c2n1,?,?,?,i,9.2µM*,?
COc1ccc2c(c1)C(=NNC(=O)c1ccccn1)c1cc(OC)ccc1-2,4.61µM*,0.9%,20.0%,?,i,2.59µM*
CSc1ccc(C2C(C#N)=C(N)Oc3c2ccc(=O)c2c(C)oc(C)c32)cc1 (stereo unspecified),18.4µM*,?,?,i,i,16.4µM*
COc1ccc(OCC(=O)Nc2cccc(-c3nc4ccccc4o3)c2)cc1,-28.4%,-5.7%,-9.9%,i,i,-16.6%
COc1ccc(S(=O)(=O)NNS(=O)(=O)c2ccc(OC)c(OC)c2)cc1OC,-12.4%,16.9%,?,i,i,-17.1%
Cc1ccc(CNC(=O)c2cc(-c3ccc(C)cc3)nc3n[nH]c(-c4cccc([N+](=O)[O-])c4)c23)cc1,11.6µM*,·,·,i,i,?
CCOC(=O)N1CCN(S(=O)(=O)c2ccc(C(=O)N(CCN(C)C)c3nc4ccc(CC)cc4s3)cc2)CC1,-12.0%,-7.5%,-6.5%,i,i,-5.1%
CC(=O)N1c2ccc(S(=O)(=O)NCc3ccc(Cl)cc3)cc2CC1C (stereo unspecified),?,·,·,·,·,23.1µM*

# From PubChem BioAssay
